Data: PubChem BioAssay AID1159580 (chemical genetic matrix, 2015)
“And” between values parts separate entries of the source, which are not always exact repeats. Equal values may be shown once. The whole screen tested about 5,500 compounds, of which about 2,000 (36%) were called active. About 18% were inconclusive and are not listed. No stated cut-off is given here; in the data, active means normalized growth mostly below about 0.91 (no sharp cut-off); inconclusive means no clear call, values can overlap the other calls; inactive means mostly above about 0.92. Some of the results follow.

Experiment: chemical genetic growth profiling, strain panel (AID 1159580);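 further: tested at 20 µM; growth read once vehicle control cultures reached saturation at 30 °C; 1 = growth at the plate median or of vehicle wells; lower values mean less growth of the strain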
Conditions: S. cerevisiae deletion strains, growth OD

Measured: normalized growth

CC1(C)C2CC(=O)O[C@@]3(C)C4=CC(=O)O[C@@H](c5ccoc5)[C@]4(C)CCC3[C@@]2(C)C=C[C@H]1O (stereo partly drawn)
inactive: locus YAL013W, strain DEP1, active compounds read low 0.997 | locus YAL021C, strain ccr4, active compounds read low 0.993 | locus YAL026C, strain drs2, active compounds read low 0.98 | locus YAL030W, strain snc1, active compounds read low 0.978 | locus YBL061C, strain skt5, active compounds read low 0.986 | locus YBR009C, strain hhf1, active compounds read low 0.991 | locus YBR021W, strain FUR4, active compounds read low 1.01 | locus YBR023C, strain chs3, active compounds read low 0.97 | locus YBR171W, strain sec66, active compounds read low 0.966 | locus YBR229C, strain ROT2, active compounds read low 1.01 | locus YBR231C, strain swc5, active compounds read low 0.985 | locus YBR279W, strain paf1, active compounds read low 0.985 | locus YCL011C, strain gbp2, active compounds read low 0.967 | locus YCL016C, strain dcc1, active compounds read low 1.01 | locus YCL029C, strain bik1, active compounds read low 0.989 | locus YCL061C, strain MRC1, active compounds read low 0.999 | locus YCL069W, strain vba3, active compounds read low 0.971 | locus YCR088W, strain abp1, active compounds read low 0.974 | locus YDL005C, strain med2, active compounds read low 0.975 | locus YDL035C, strain GPR1, active compounds read low 1.03 | locus YDL040C, strain nat1, active compounds read low 0.974 | locus YDL074C, strain BRE1, active compounds read low 1.01 | locus YDL101C, strain DUN1, active compounds read low 0.999 | locus YDL134C, strain PPH21, active compounds read low 1.01 | locus YDL185W, strain tfp1, active compounds read low 0.999 | locus YDL192W, strain arf1, active compounds read low 0.988 | locus YDR001C, strain nth1, active compounds read low 0.99 | locus YDR069C, strain doa4, active compounds read low 0.98 | locus YDR101C, strain arx1, active compounds read low 1 | locus YDR137W, strain rgp1, active compounds read low 1.01 | locus YDR159W, strain sac3, active compounds read low 0.953 | locus YDR162C, strain NBP2, active compounds read low 0.998 | locus YDR195W, strain ref2 0.961 | locus YDR297W, strain sur2, active compounds read low 0.983 | locus YDR318W, strain mcm21, active compounds read low 0.989 | locus YDR334W, strain swr1, active compounds read low 0.981 | locus YDR335W, strain msn5, active compounds read low 0.979 | locus YDR388W, active compounds read low 0.99 | locus YDR392W, strain spt3, active compounds read low 0.984 | locus YDR502C, strain sam2, active compounds read low 0.998 | locus YEL003W, strain gim4, active compounds read low 0.978 | locus YEL037C, strain rad23, active compounds read low 0.984 | locus YEL061C, strain CIN8 (second series), active compounds read low 0.972 | locus YER015W, strain faa2, active compounds read low 0.975 | locus YER016W, strain bim1, active compounds read low 0.988 | locus YER110C, active compounds read low 0.983 | locus YER111C, strain swi4, active compounds read low 0.975 | locus YER155C, strain BEM2 (second series), active compounds read low 1 | locus YER155C, strain BEM2, active compounds read low 1.01 | locus YER167W, strain BCK2, active compounds read low 1.02 | locus YFR010W, strain ubp6, active compounds read low 0.971 | locus YGL078C, strain dbp3, active compounds read low 0.982 | locus YGL086W, strain mad1, active compounds read low 0.988 | locus YGL167C, strain pmr1, active compounds read low 0.989 | locus YGL173C, strain kem1, active compounds read low 0.98 | locus YGL227W, strain vid30, active compounds read low 0.98 | locus YGL240W, strain doc1, active compounds read low 0.968 | locus YGL248W, strain PDE1, active compounds read low 1 | locus YGL253W, strain hxk2, active compounds read low 0.948 | locus YGR078C, strain PAC10, active compounds read low 1 | locus YGR135W, strain pre9, active compounds read low 0.969 | locus YGR252W, strain gcn5, active compounds read low 0.97 | locus YHR013C, strain ard1, active compounds read low 0.973 | locus YHR027C, strain rpn1, active compounds read low 0.983 | locus YHR030C, strain SLT2, active compounds read low 1.01 and 0.99 | locus YHR079C, strain IRE1 (second series), active compounds read low 0.988 | locus YHR079C, strain IRE1, active compounds read low 0.987 | locus YHR094C, strain hxt1, active compounds read low 0.987 | locus YHR129C, strain ARP1, active compounds read low 1.01 | locus YHR142W, strain chs7, active compounds read low 0.964 | locus YHR200W, strain rpn10, active compounds read low 0.989 | locus YIL066C, strain RNR3, active compounds read low 1.02 | locus YIL073C, strain SPO22, active compounds read low 0.988 | locus YIL125W, strain kgd1, active compounds read low 0.991 | locus YIR030C, strain dcg1, active compounds read low 0.975 | locus YJL092W, strain hpr5, active compounds read low 0.971 | locus YJL095W, strain BCK1 (second series), active compounds read low 0.982 | locus YJL095W, strain BCK1, active compounds read low 0.986 and 0.978 | locus YJL115W, strain asf1, active compounds read low 0.987 | locus YJL129C, strain trk1, active compounds read low 0.956 | locus YJL134W, strain LCB3, active compounds read low 1.01 | locus YJL154C, strain vps35, active compounds read low 0.99 | locus YJL164C, strain tpk1, active compounds read low 1.01 | locus YJL166W, strain qcr8, active compounds read low 0.98 | locus YJL168C, strain set2, active compounds read low 0.98 | locus YJL187C, strain SWE1 (second series), active compounds read low 0.997 | locus YJL187C, strain SWE1, active compounds read low 0.983 | locus YJR043C, strain POL32, active compounds read low 1.03 | locus YJR066W, strain TOR1, active compounds read low 0.946 | locus YKL009W, strain mrt4, active compounds read low 0.985 | locus YKL068W, active compounds read low 1 | locus YKL085W, strain MDH1 (second series), active compounds read low 0.993 | locus YKL085W, strain MDH1, active compounds read low 0.993 | locus YKL160W, strain elf1, active compounds read low 1.02 | locus YKR001C, strain vps1, active compounds read low 0.997 | locus YKR026C, strain gcn3, active compounds read low 0.977 | locus YKR091W, strain srl3, active compounds read low 0.983 | locus YLL001W, strain dnm1, active compounds read low 1 | locus YLL026W, active compounds read low 0.971 | locus YLL041C, strain sdh2, active compounds read low 0.976 | locus YLR027C, strain aat2, active compounds read low 0.968 | locus YLR039C, strain RIC1, active compounds read low 0.952 | locus YLR058C, strain SHM2, active compounds read low 1.01 | locus YLR102C, strain apc9, active compounds read low 0.982 | locus YLR113W, strain HOG1, active compounds read low 0.969 | locus YLR221C, strain rsa3, active compounds read low 0.975 | locus YLR258W, strain gsy2, active compounds read low 0.98 | locus YLR262C, strain YPT6 (second series), active compounds read low 1.01 | locus YLR268W, strain sec22, active compounds read low 1.01 | locus YLR320W, strain mms22, active compounds read low 0.993 | locus YLR330W, strain CHS5, active compounds read low 1.01 | locus YLR342W, strain FKS1, active compounds read low 0.977 | locus YLR357W, strain rsc2, active compounds read low 1 | locus YLR370C, strain arc18, active compounds read low 0.958 | locus YLR371W, strain rom2, active compounds read low 0.992 | locus YLR384C, strain iki3, active compounds read low 0.986 | locus YLR418C, strain cdc73, active compounds read low 0.955 | locus YML016C, strain PPZ1, active compounds read low 1.01 | locus YML032C, strain rad52, active compounds read low 1 | locus YML120C, strain ndi1, active compounds read low 0.959 | locus YML124C, strain tub3, active compounds read low 0.983 | locus YMR058W, strain fet3, active compounds read low 0.986 | locus YMR078C, strain ctf18, active compounds read low 0.985 | locus YMR125W, strain sto1, active compounds read low 0.993 | locus YMR129W, active compounds read low 0.992 | locus YMR205C, strain PFK2, active compounds read low 1.04 | locus YMR223W, strain ubp8, active compounds read low 0.971 | locus YMR231W, strain pep5, active compounds read low 0.948 | locus YMR263W, strain SAP30, active compounds read low 1.02 | locus YMR307W, strain GAS1, active compounds read low 0.922 | locus YNL067W, strain RPL9B, active compounds read low 0.999 | locus YNL071W, strain lat1, active compounds read low 0.987 | locus YNL153C, strain GIM3, active compounds read low 1 | locus YNL183C, strain NPR1, active compounds read low 0.962 | locus YNL209W, strain ssb2, active compounds read low 1.01 | locus YNL233W, strain BNI4, active compounds read low 0.992 | locus YNL248C, strain rpa49, active compounds read low 0.98 | locus YNL250W, strain rad50, active compounds read low 0.984 | locus YNL271C, strain bni1, active compounds read low 0.995 | locus YNL298W, strain CLA4, active compounds read low 1 | locus YNL307C, strain MCK1, active compounds read low 0.991 | locus YNL322C, strain KRE1 (second series), active compounds read low 0.962 | locus YNR049C, strain mso1, active compounds read low 0.981 | locus YNR052C, strain pop2, active compounds read low 0.983 | locus YOL006C, strain TOP1, active compounds read low 1.03 | locus YOL012C, strain htz1 0.912 | locus YOL147C, strain pex11, active compounds read low 0.989 | locus YOR001W, strain rrp6, active compounds read low 0.95 | locus YOR061W, strain CKA2, active compounds read low 1.01 | locus YOR069W, strain VPS5, active compounds read low 1 | locus YOR070C, strain gyp1, active compounds read low 0.984 | locus YOR080W, strain dia2, active compounds read low 0.963 | locus YOR083W, strain WHI5, active compounds read low 1.02 | locus YOR106W, strain vam3, active compounds read low 0.989 | locus YOR136W, strain idh2, active compounds read low 0.998 | locus YOR144C, strain elg1, active compounds read low 0.993 | locus YOR184W, strain ser1, active compounds read low 1.02 | locus YOR231W, strain MKK1, active compounds read low 0.998 | locus YOR265W, strain rbl2, active compounds read low 0.966 | locus YOR270C, strain vph1, active compounds read low 0.951 | locus YOR290C, strain snf2, active compounds read low 0.974 | locus YOR316C, strain cot1, active compounds read low 0.981 | locus YPL051W, strain arl3, active compounds read low 0.987 | locus YPL078C, strain atp4, active compounds read low 1.01 | locus YPL106C, strain sse1, active compounds read low 1.02 | locus YPL240C, strain hsp82, active compounds read low 0.967 | locus YPL241C, strain CIN2, active compounds read low 1.01 | locus YPL256C, strain CLN2, active compounds read low 0.967 | locus YPR119W, strain clb2, active compounds read low 0.981 | locus YPR141C, strain kar3, active compounds read low 0.987 | locus YPR163C, strain tif3, active compounds read low 0.994 | locus YPR167C, strain met16, active compounds read low 0.983 | strain wtn01, active compounds read low 1.02
